Reference: the supplement of paper PMC3334620
In all, about 33,000 sequences were measured (“E-score (-0.5 to 0.5)”: median about -0.0059, highest 2% from about 0.26 on). This excerpt belongs to a sample that is enriched for the highest values.

Each sequence was assayed against T1, Cin5 (UniProt P40917) (assay: PBM E-score (8-mer binding enrichment) (E-score (-0.5 to 0.5)); higher = stronger / more preferred TF binding). Settings: protein concentration: 100 nM; construct: GST-full length.
T1 sequence: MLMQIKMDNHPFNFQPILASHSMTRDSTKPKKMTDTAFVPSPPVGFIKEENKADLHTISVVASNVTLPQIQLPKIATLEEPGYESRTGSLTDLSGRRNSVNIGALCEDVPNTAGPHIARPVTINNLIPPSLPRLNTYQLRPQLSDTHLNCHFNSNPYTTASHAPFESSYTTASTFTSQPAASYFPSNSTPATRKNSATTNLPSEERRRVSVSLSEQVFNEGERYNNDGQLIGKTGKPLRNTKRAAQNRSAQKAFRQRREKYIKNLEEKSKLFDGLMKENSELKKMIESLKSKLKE
Summary of the method: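 Yeast transcription factors carrying a GST tag, as full-length proteins or DNA-binding domains, were produced by PURExpress in vitro transcription/translation. About 100-200 nM protein was applied to universal all-10-mer Agilent arrays, double-stranded by primer extension on fresh or once-stripped slides. Bound protein was detected with fluorescent anti-GST, and scans were normalised with masliner. The Universal PBM Analysis Suite gave each ungapped eight-base word, pooled with its reverse complement, an E-score, a modified Wilcoxon-Mann-Whitney statistic.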

| Sequence | PBM E-score |
| --- | --- |
| CATGTTGC | -0.00801 |
| CAGTTGCA | -0.123 |
| GAGTATAA | 0.181 |
| TAATGTAA | 0.33 |
| AATAAATT | 0.19 |
| CCTTACGA | -0.114 |
| ATGATGTC | 0.233 |
| ATGATAAA | 0.188 |
| GAAGATTA | 0.197 |
| GATATTAA | 0.282 |
| GCTTATCA | 0.285 |
| GCCAGCCA | -0.193 |
| CGGACCCC | -0.295 |
| GGATTACA | 0.19 |
| ACTCAGAC | -0.0116 |
| CGTTCAAC | 0.0923 |
| AACTATAG | 0.051 |
| AAATTAGG | 0.102 |
| GACATACA | 0.314 |
| TATATACA | 0.187 |
| AAAAATTA | 0.227 |
| CTCGCTTA | 0.346 |
| AATATTTA | 0.217 |
| GATATGAA | 0.0853 |
| AGAAGCGC | 0.0405 |

| Sequence | PBM E-score |
| --- | --- |
| AAAGACGA | 0.036 |
| AGGTCGAC | 0.102 |
| AGTCGAGG | -0.168 |
| ATAATCAA | 0.227 |
| CTTAGGTA | 0.337 |
| ATTATATA | 0.333 |
| CGGGGCAC | -0.242 |
| ACGTTGCT | 0.188 |
| ATCCCGCC | 0.0426 |
| CTCGCAAA | -0.0438 |
| CTTAATAA | 0.267 |
| GACGTACC | -0.0136 |
| ATATTACA | 0.209 |
| GAAAGATA | 0.31 |
| TCAGTGGA | -0.093 |
| AAGCACAT | 0.206 |
| CCGGTAGG | -0.163 |
| CTTTGATA | 0.116 |
| CAGAGCAC | -0.123 |
| ATCGGTGA | 0.103 |
| AATACATA | 0.278 |
| CGGTAAGC | 0.114 |
| AAATACTA | 0.112 |
| ATGATATG | 0.289 |
| CTTACCAC | 0.0364 |

| Sequence | PBM E-score |
| --- | --- |
| GTAGACCA | -0.101 |
| GCTTGCCA | -0.131 |
| ACTTACAC | -0.04 |
| GACATAAA | 0.239 |
| AGATTAAT | 0.218 |
| GTCAGCGA | -0.0481 |
| CCCATTCA | 0.214 |
| CACTAATA | 0.158 |
| ATTACATA | 0.355 |
| ACTAAGAT | 0.2 |
| AGAACAAA | 0.194 |
| ATTCTTCG | 0.138 |
| CGCCAAGC | -0.235 |
| AAAATCAG | 0.00782 |
| CTCGTAAC | 0.129 |
| TATAGCAA | 0.134 |
| ATTATCTA | 0.315 |
| CCGGTTTC | 0.0044 |
| GATGATTA | 0.23 |
| AATCGCTA | -0.0414 |
| AGTCCCTA | -0.176 |
| TATAAAAA | 0.176 |
| CCAGATTA | 0.225 |
| ATTTCTCC | 0.0831 |
| TGATGGCA | -0.112 |

| Sequence | PBM E-score |
| --- | --- |
| AAGTAATG | 0.184 |
| AACATAAA | 0.0668 |
| GAGACGAA | 0.0297 |
| CATTACTA | 0.189 |
| ATCACGTG | 0.124 |
| CTGCTTAC | 0.402 |
| AGTGGTCC | -0.116 |
| AGTTGAAA | -0.0098 |
| CTGTGATA | 0.0273 |
| CAATATAG | 0.225 |
| ACATATTA | 0.266 |
| ACCAGGGG | -0.265 |
| CCGTTACG | 0.0353 |
| ATTTTGTA | 0.286 |
| TAAAGGGA | -0.115 |
| ATTTCTCG | 0.313 |
| CAAACTCG | 0.0562 |
| GCAATTTA | 0.137 |
| AATATTCG | 0.19 |
| ATTGGTGC | 0.134 |
| ATACCATG | 0.0359 |
| ATGAATGG | 0.301 |
| TTATCAAA | 0.298 |
| AATGCATG | 0.183 |
| CTTGTTAA | -0.0283 |

| Sequence | PBM E-score |
| --- | --- |
| GAATAATC | 0.221 |
| ATCGGAAC | 0.267 |
| CTCTGATC | -0.162 |
| GGCTGTAA | -0.129 |
| CACGAGAC | -0.11 |
| ATAATCAG | 0.285 |
| AAAAGACT | -0.205 |
| ACCCATTG | -0.0482 |
| CCGAGGAG | -0.213 |
| AGGCCAAC | -0.251 |
| AGCTTCCG | -0.0682 |
| CAAGCGAA | 0.187 |
| AATCCCGA | 0.26 |
| CCGTTGGC | -0.124 |
| CGTGGAAA | 0.28 |
| GCGTCAGC | -0.102 |
| ATACATAA | 0.286 |
| CAGGGACA | -0.0907 |
| AATATTGC | 0.235 |
| TATTAACA | 0.195 |
| CATGATTA | 0.321 |
| GTATTATA | 0.267 |
| ACGCTCAC | 0.0871 |
| GCGAGACC | -0.127 |
| ACATTATC | 0.289 |

| Sequence | PBM E-score |
| --- | --- |
| GATATTGA | 0.0812 |
| AGGACCGG | -0.294 |
| CTATAAAA | -0.0202 |
| CTTACCGA | 0.0713 |
| CTGACGTC | 0.035 |
| AGTAATAC | 0.2 |
| GTTGAGTA | 0.0846 |
| GTCATTAA | 0.279 |
| GGAATCCA | 0.0132 |
| CCTCCGAG | -0.16 |
| GAAGAATC | 0.00251 |
| GCAAGCAA | 0.00274 |
| GCATAAGC | 0.276 |
| AAGTCAGA | 0.0006 |
| ACATAATC | 0.445 |
| AGTCTGGA | 0.041 |
| GATTCTTA | 0.213 |
| GTAGATTA | 0.232 |
| CACCACGG | -0.325 |
| CTATAACC | -0.144 |
| ATCAATTG | 0.232 |
| TATACAAA | 0.169 |
| GCACCGAC | -0.0796 |
| GTAACGTA | 0.129 |
| CTTCCAAA | 0.0243 |

| Sequence | PBM E-score |
| --- | --- |
| GCGGATCC | -0.0308 |
| AGTAATCA | 0.312 |
| TACATCCA | 0.0256 |
| CAATCTGC | -0.0434 |
| ATCGGAAA | 0.0538 |
| AACTATAA | 0.195 |
| AGTATTAC | 0.27 |
| AATAATAG | 0.198 |
| GGATTGAA | 0.104 |
| GTATTGTA | 0.274 |
| AGAACCTG | -0.127 |
| TACGTAAA | 0.302 |
| AATTAATG | 0.221 |
| ATCCCTAA | -0.19 |
| ATATTTTA | 0.201 |
| ATTAGTCA | 0.341 |
| GAGCCACC | -0.354 |
| GCTTAAGA | -0.0654 |
| GCATATTA | 0.246 |
| AATCGAGA | 0.171 |
| AACCCGAC | 0.0291 |
| GCAACTCA | 0.00079 |
| AGCGGCTG | -0.125 |
| ATTATCAA | 0.274 |
